Source: PubChem BioAssay
Pf growth 96h: P. falciparum growth inhibition at 96 hours; P. falciparum luciferase reporter growth, 96 h; Potency, µM (doses to about 28.7 µM), actives largely listed as inhibitors; actives 6.9% (n = 320,000); AID 504834
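P. falciparum expressing integrated firefly luciferase, in erythrocytes at 2% hematocrit, 0.05% parasitemia, incubated with compounds 96 h at 37 C, 5% CO2. Growth inhibition read as loss of luminescence; two-generation exposure targets delayed-death apicoplast inhibitors.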
Pf growth 48h: P. falciparum growth inhibition at 48 hours (one generation). P. falciparum luciferase growth in erythrocytes, 48 h. Potency, µM (top dose mostly 28.7 µM), hits mostly inhibitors. actives 5.9% (n = 310,000)
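In quantitative HTS format, infected erythrocytes bearing luciferase-reporter parasites were treated for a single generation at 37 C. Luminescence after adding detection reagent served as the growth measure.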
HCMV inh: human cytomegalovirus inhibition | activity change, negative = inhibition, % at 57.5 µM | HFF cells, HCMV-luciferase reporter, 72 h; hits give low values | actives 4.5% (n = 410,000); in the data active = activity change below about -60%; inconclusive = no clear call, values can overlap the other calls; inactive = above about -39%
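Human foreskin fibroblasts infected with luciferase-reporter HCMV at MOI 1 PFU/cell, compounds at two doses. Luciferase measured 72 h post infection; normalized to buffer-only basal and Salinomycin (10uM) controls.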
Shiga toxin inh: Shiga toxin inhibition. Vero cells, Shiga toxin protein synthesis inhibition reporter. inhibition, % at 38.7 µM. actives 9.2% (n = 290,000). AID 2315; in the data active = inhibition mostly above about 28%, no sharp cut-off; inactive = mostly below about 43%
CHX counter: counter-screen hit for Shiga toxin inhibitors, cycloheximide; max response, %; AID 2314; actives 12% (n = 300,000); cell reporter, cycloheximide protein synthesis inhibition counterscreen; in the data active = max response mostly above about 13%, no sharp cut-off; inactive = mostly below about 14%; also: read at 38.3 µM for the half of the compounds with a filed dose
A number is an active result; n = inactive; u = inconclusive; x = not tested or not shown; [ ] = remark or other dose. An excerpt weighted towards active compounds, which were near 20% of everything screened. Unless noted, calls follow the shape of the dose curve; as a rule, active = well fitted inhibition curve with a large enough effect; inconclusive = small, poorly fitted or top-dose-only effect, or another doubt; inactive = no such curve, though single readings can be large or run the other way.

SMILES	Pf growth 96h	Pf growth 48h	HCMV inh	Shiga toxin inh	CHX counter
c1ccc(CNc2ccc3ccccc3n2)nc1	x	n	n	n	30.3
CCOC(=O)c1ccc(N2C(=O)c3n[nH]c(-c4ccco4)c3C2c2ccc(O)c(OC)c2)cc1 (centres undefined)	x	x	n	x	x
COc1cccc(C(c2nnnn2-c2ccc3c(c2)OCCO3)N2CCC(n3c(=O)[nH]c4ccccc43)CC2)c1OC (centres undefined)	x	x	-97	x	x
CC1(C)C(=O)CC[C@@]2(C)[C@H]1CC[C@@]1(C)CC3=C(CC[C@@H]12)[C@@]1(C)CCC(=O)C(C)(C)[C@@H]1CC3	u	11.7µM	x	x	x
Cc1ccc(-c2cc(C(=O)NCc3cnn(C)c3)c3cc(Br)ccc3n2)cc1	n	u	n	n	n
COc1ccc(NC(=O)CCCSc2ccccc2)cc1	n	n	n	n	24
CCC(C(=O)OC)n1cnc2c(nnn2-c2cccc(OC)c2)c1=O (centres undefined)	n	n	u	n	16.3
O=C(/C=C/c1ccco1)Nc1cc(Cl)ccc1C(=O)O	n	u	n	n	n
O=C(/C=C/c1cn(-c2ccccc2)nc1-c1ccccc1)Nc1ccc(C(=O)O)cc1	n	n	n	63	n
O=C(Nc1cccc(C(=O)O)c1)/C(=C\c1ccc2c(c1)OCO2)NC(=O)c1ccc(Br)o1	n	n	n	45.4	16.4
N#C/C(=C\c1ccc([N+](=O)[O-])cc1)c1ccccn1	n	n	-75	49	29
Nc1ccc(/C=C/c2ccc3ncccc3c2)cc1	n	n	n	85	38
Nc1c(Cl)cc(C2=NCCn3nc4cc(C(F)(F)F)ccc4c32)cc1Cl	u	u	n	x	x
CSc1ccccc1NC(=O)c1cc(-c2cccnc2)nc2ccc(Br)cc12	u	u	-73	n	n
Nc1nc(N)c(N=Nc2ccc(Cl)cc2)c(=O)[nH]1	n	n	n	n	n
Cc1ccc(N=C2NC(=O)/C(=C/c3cccnc3)S2)cc1C	u	u	n	n	n
COc1cc(NC(=O)C/C(C)=N/NC(=O)c2cccc(O)c2)c(OC)cc1Cl	n	n	n	129	30
Cc1cccnc1C(NC(=O)C1CCN(Cc2ccccc2)CC1)c1ccc(F)cc1 (centres undefined)	x	x	-62	x	x
CC(=O)NCC1CCN(C(=O)C2CCC(=O)N(CCc3cccc(F)c3)C2)CC1 (centres undefined)	13µM	n	n	n	n
O=C1CCC[C@H]2[C@@H](Cc3ccccc3)[C@@H](NCc3ccccc3)CC[C@]23CCCN13	x	x	n	x	x
Cc1ccc(NC(=O)CCNC(=O)c2ccc([N+](=O)[O-])cc2)cc1C	n	n[0.00184 µM]	n	n	n
COc1cccc(OC)c1-c1nn2c(-c3cc(-c4ccccc4)n[nH]3)nnc2s1	n	2.08µM	u	n	n
COc1ccnc(Oc2cc(Cl)cc(Cl)c2)c1C#N	n	n	n	n	n
CCOc1cc(C(=O)N2CCN(c3ccccn3)CC2)cc(OCC)c1OCC	u	n	n	n	n
Cc1ccnc(NC2(C(F)(F)F)N=C(c3ccccc3)NC2=O)c1 (centres undefined)	n	n	n	n	n
SMILES	Pf growth 96h	Pf growth 48h	HCMV inh	Shiga toxin inh	CHX counter
COc1ccc(C)cc1Nc1n[n+](-c2ccccc2)c(-c2ccc(C(=O)O)cc2)s1	2.3µM	n	n	n	n
COc1cc(/C=N/NC(=O)c2ccncc2)ccc1OC(=O)c1ccco1	u	n	n	n	n
CCOC(=O)CNc1c(-c2ccc(Cl)cc2)nc2cnccn12	n	n	n	n	n
O=C(NCc1nc2ccccc2[nH]1)C1=C[C@H](c2csc3ccccc23)C[C@H](OCc2ccc(CO)cc2)O1	15µM	12µM	-62	n	n
CCn1c(C)nnc1SCC(=O)Nc1nccs1	n	n	n	n	n
O=C(OCC(=O)N1CCc2ccccc21)c1cccnc1	x	n	n	45	33
CSc1ncccc1C(=O)NCc1nnc2ccccn12	x	x	n	x	x
COC(=O)c1sccc1-c1ccc(/C=N/OC(=O)c2ccccc2)o1	n	n	n	n	n
O=C(Nc1ccc(-c2nc3ccccc3s2)c(O)c1)c1ccc(Br)cc1	x	x	n	x	x
CC1Cn2c(C(=O)NCc3cccc(Br)c3)cc3cccc(c32)S1 (centres undefined)	x	x	n	x	x
CC1CCN(c2cc3c(cc2F)c(=O)c(S(=O)(=O)c2ccc(Cl)cc2)cn3C)CC1	x	x	n	x	x
CC(C)NC(=O)CN(Cc1ccc2c(c1)OCO2)C(=O)CCC(=O)Nc1ccccn1	n	n	n	n	n
O=C(Cc1ccccc1)NC(C(=O)O)C(O)c1ccc([N+](=O)[O-])cc1 (centres undefined)	10.4µM	n	n	n	n
Cc1cccc(C(=O)OCc2cc(=O)n3ccsc3n2)c1	x	x	n	x	x
COn1c(=O)c(-c2cccs2)[n+]([O-])c2ccccc21	n	n	n	n	20
COc1ccc(-n2nnnc2C(c2ccccc2)N2CCC(n3c(=O)[nH]c4ccccc43)CC2)cc1 (centres undefined)	x	x	n	x	x
Cc1ccc(S(=O)(=O)N(C)c2ccc(C(=O)NCCc3ccccc3)cc2)cc1	10µM	u	n	62	32
CCCC(C)C1(CC)C(=O)NC(=Nc2ccc(OC)cc2)NC1=O (centres undefined)	u	n	-60	n	n
O=C1NC(=O)C(=Cc2ccccc2)N1	x	x	n	x	x
CCC(CC)CN1C(Nc2ccccc2)=NC[C@@H]1C	n	n	n	n	n
Fc1cccc(/C=N/Nc2ncnc3nc[nH]c23)c1	u	u	n	70.5	82.7
Cc1ccc(C(CC(=O)c2ccco2)SCCO)cc1 (centres undefined)	n	n	n	71.6	37.6
COc1ncccc1-c1nnn(-c2ccc(Cl)c(Cl)c2)n1	n	n	n	n	18.0
CN1CCN(C2CC(=O)N(c3ccc4c(c3)OCCO4)C2=O)CC1 (centres undefined)	n	x	n	n	34
O=C(CCNC(=O)c1ccco1)Nc1nc2ccccc2s1	n	n	n	x	x
SMILES	Pf growth 96h	Pf growth 48h	HCMV inh	Shiga toxin inh	CHX counter
Oc1ccccc1/C=N/n1cnnc1	n	x	n	n	n
CCN(C[C@H]1N[C@@](C)(C(=O)OC)[C@H]2C(=O)N(C)C(=O)[C@@H]12)C(=O)Nc1ccc(Cl)cc1	x	x	n	x	x
Cc1ccc2cc(C(c3nnnn3C(C)(C)C)N3CCCC3)c(=O)[nH]c2c1C (centres undefined)	x	3.3µM	x	n	n
N=c1c2cn[nH]c2nc(SCC(=O)c2ccc(Br)cc2)n1-c1ccc(Br)cc1	7.4µM	n	n	n	n
COc1cccc(-c2noc(C3CCCN(C(=O)Cc4ccccc4)C3)n2)c1 (centres undefined)	n	n	n	n	23
N#C/C(=C\c1ccc(N2CCOCC2)o1)C(=O)NCC1CCCO1 (centres undefined)	n	u	n	n	n
Cc1nc2ccccc2n1Cc1ccc(Cl)cc1	u	u	-89	n	n
CCOC(=O)c1ccccc1NC(=O)c1sc2ncn(CC)c(=O)c2c1C	x	x	n	x	x
Clc1cccc2sc(N3CCCCC3)nc12	x	n	n	82	32
